JMJD2A Tudor: qHTS Assay for Inhibitors of JMJD2A-Tudor Domain | Potency, µM (highest dose often 114 µM), hits mostly inhibitors | AID 504339, 2011 | AlphaScreen JMJD2A-Tudor / H3K4me3 peptide binding | Lysine-specific demethylase 4A (Homo sapiens), O75164 | hit rate 4.4% among 390,000; also: nearly all actives have a fitted effect of over 50% in size
G9a block: qHTS Assay for Inhibitors of Histone Lysine Methyltransferase G9a. G9a H3K9 monomethylation, AlphaScreen, 2 h. Potency, µM (top dose mostly 102 µM), actives largely listed as inhibitors. hit rate 8.8% among 350,000; also: nearly all actives have a fitted effect of over 75% in size
Target sequence (Q96KQ7 913-1193 limits assumed): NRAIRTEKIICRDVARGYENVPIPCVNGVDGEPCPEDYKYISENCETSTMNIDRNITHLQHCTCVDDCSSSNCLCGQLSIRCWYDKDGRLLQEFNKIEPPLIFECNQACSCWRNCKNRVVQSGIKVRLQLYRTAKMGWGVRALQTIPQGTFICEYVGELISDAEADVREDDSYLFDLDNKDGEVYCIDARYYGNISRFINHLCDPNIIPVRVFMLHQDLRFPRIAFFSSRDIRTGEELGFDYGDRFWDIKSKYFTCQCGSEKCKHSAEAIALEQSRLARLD
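Using a bead-based AlphaScreen, monomethylated H3K9 product from 2 h room-temperature reactions (G9a 20 nM, peptide 500 nM, SAM 20 uM) was detected with 0.5 ug/mL rabbit anti-H3K9me1 antibody.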
PLK1 PBD block: qHTS for Inhibitors of PLK1-PDB (polo-like kinase 1 - polo-box domain): Primary Screen; Plk1 PBD binding of FITC phosphopeptide, fluorescence polarization; hit rate 2.8% among 360,000; AID 720504, 2013; Serine/threonine-protein kinase PLK1 (Homo sapiens), P53350; Potency, µM, usual class: inhibitors; also: series mostly up to about 57 µM; nearly all actives have a fitted effect of over 65% in size
PI5P4K alpha inh: qHTS for Inhibitors of phosphatidylinositol 5-phosphate 4-kinase (PI5P4K). Phosphatidylinositol 5-phosphate 4-kinase type-2 alpha (Homo sapiens), P48426. PI5P4Kalpha enzyme, ADP-Glo luminescence, 60 min; stronger effect = lower value. max response, %. hit rate 1.2% among 330,000. AID 652105, 2013; active = max response of -50% or lower; inconclusive = between -30% and -50%; inactive = -30% or higher; also: value at the top dose of about 77 µM
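Quantitative HTS of the MLSMR library against PI5P4Kalpha with substrate. ATP added last at 5 microM final; room temperature, 60 minutes. Remaining ATP depleted, ADP converted and read as luminescence.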
HP1b binding inh: HTS for Inhibitors of HP1-beta Chromodomain Interactions with Methylated Histone Tails. Chromobox protein homolog 1 (Homo sapiens), P83916. AlphaScreen HP1-beta / biotin-H3K9me3 peptide binding. Potency, µM (series often up to 114 µM), most hits filed as inhibitors. hit rate 0.56% among 390,000; also: nearly all actives have a fitted effect of over 70% in size
Target sequence (P83916 whole entry, looked up): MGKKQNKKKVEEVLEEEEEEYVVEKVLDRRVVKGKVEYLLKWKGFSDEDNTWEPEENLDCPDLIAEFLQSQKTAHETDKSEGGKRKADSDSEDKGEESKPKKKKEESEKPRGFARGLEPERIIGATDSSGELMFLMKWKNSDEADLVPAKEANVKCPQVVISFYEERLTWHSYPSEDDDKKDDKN
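HP1-beta protein (50 nM final) preincubated 30 min at room temperature with biotinylated H3(1-18)K9me3 peptide (50 nM) in PBS pH 7.4, 0.01% Tween-20, then compound added for 30 min. AlphaScreen streptavidin donor/nickel chelate acceptor beads (10 ug/mL final), 30 min dark, luminescence read.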
BAZ2B inh: qHTS Assay for Inhibitors of BAZ2B. Potency, µM (highest dose often 114 µM), hits mostly inhibitors. Bromodomain adjacent to zinc finger domain protein 2B (Homo sapiens), Q9UIF8. hit rate 4.4% among 360,000. AlphaScreen BAZ2B-H3K14Ac peptide displacement; also: nearly all actives have a fitted effect of over 60% in size
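In this displacement format the biotinylated H3(5-23) peptide acetylated at Lys14 serves as ligand at 50 nM, with BAZ2B at 50 nM in PBS pH 7.4 containing 0.01% Tween-20. Donor and acceptor beads are 10 ug/mL final.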
Large screens that a line does not name were inactive; ! = a repeat was not active. The list is not random: actives were taken first. Their share in the collection is about 12%. Unless noted, calls follow the shape of the dose curve; as a rule, active = well fitted curve in the direction sought with a large enough effect; inconclusive = small, poorly fitted or top-dose-only effect, or another doubt; inactive = no such curve, though single readings can be large; an effect the other way counts as inactive or inconclusive.

CCC1CCc2c(sc(N)c2C(N)=O)C1 (stereo not drawn)	JMJD2A Tudor inconclusive, PLK1 PBD block inconclusive, PI5P4K alpha inh inconclusive (no result: G9a block, BAZ2B inh)
CCOC(=O)c1c(C)oc2c1cc(NS(=O)(=O)c1ccc(C)cc1)c1ccccc12	none (no result: PLK1 PBD block, PI5P4K alpha inh)
COc1cc2c(cc1OC)CN(C(=O)c1ccc3[nH]c(C)c(C)c3c1)CC2	JMJD2A Tudor inconclusive, BAZ2B inh 50.1µM (no result: G9a block)
COc1ccc(NC(=O)CCS(=O)(=O)c2ccc(OC)cc2)cc1	G9a block inconclusive (no result: PI5P4K alpha inh)
CN(C)/C=C1\NC(=S)N(c2ccccc2)C1=O	JMJD2A Tudor 35.5µM, G9a block 7.94µM
COc1ccccc1C1/C(=C(\O)c2ccc3c(c2)OCCO3)C(=O)C(=O)N1Cc1cccnc1 (stereo not drawn)	JMJD2A Tudor 50µM, G9a block inconclusive, BAZ2B inh inconclusive
COCCN(C(=O)CSc1nc2ccc(OC)cc2[nH]1)c1c(N)n(Cc2ccccc2)c(=O)[nH]c1=O	G9a block 20µM
O=C(O)CSc1cc(C(=O)c2ccccc2O)cn2c(=O)c3c(-c4ccccc4)csc3nc12	JMJD2A Tudor 56.2µM, G9a block inconclusive, PLK1 PBD block inconclusive, PI5P4K alpha inh -53.3 (no result: BAZ2B inh)
CN1c2ccsc2/C(=N/NC(=O)c2c(F)cccc2F)CS1(=O)=O	JMJD2A Tudor inconclusive
Cc1ccsc1CN(C)c1ncnc2ccc(-c3ccc4c(c3)OCO4)cc12	none (no result: G9a block, PLK1 PBD block, PI5P4K alpha inh, HP1b binding inh, BAZ2B inh)
COc1ccc(OC)c(CC2C(=O)Nc3ccc(Br)cc32)c1 (stereo not drawn)	JMJD2A Tudor inconclusive, G9a block inconclusive, BAZ2B inh inconclusive (no result: PLK1 PBD block, PI5P4K alpha inh)
CCOc1ccc(Br)cc1C1C(C(=O)OC)=C(N)Oc2cc(N(C)C)ccc21 (stereo not drawn)	JMJD2A Tudor 50µM, G9a block inconclusive, HP1b binding inh inconclusive, BAZ2B inh inconclusive
CC(=O)OC1CCC2(C)C3CCC4(C)C(C(C)=O)CCC4C3CC3OC32C1 (stereo not drawn)	none (no result: G9a block, BAZ2B inh)
CC(C)N1CCC(=NNc2ccc(S(=O)(=O)N3CCOCC3)cc2[N+](=O)[O-])CC1	JMJD2A Tudor inconclusive
O=C(NNC(=O)c1ccccc1Br)c1ccccc1Cl	none
CCCCN(C(=O)CN1CC(C)OC(C)C1)c1c(N)n(CC(C)C)c(=O)[nH]c1=O (stereo not drawn)	none
Cc1cc(C)c(OCCOCCN2CCN(C)CC2)c(Cl)c1	JMJD2A Tudor 1.6µM, G9a block 3.5µM, HP1b binding inh inconclusive, BAZ2B inh 32µM
O=C1N(c2ccccc2)c2ccccc2C1(Cc1ccncc1)Cc1ccncc1	G9a block 12.6µM!, BAZ2B inh inconclusive
O=[N+]([O-])c1ccc(Sc2cccc3cccnc23)cc1	JMJD2A Tudor inconclusive (no result: PI5P4K alpha inh)
CC(=O)N(/N=C/c1ccc(C)cc1)c1nc(CCl)cs1	G9a block 18µM
CCCNC(=O)C(=O)NCc1ccccn1	G9a block inconclusive
Cc1oc(-c2ccc(F)cc2)nc1CN(Cc1ccccn1)CC1CCCO1 (stereo not drawn)	JMJD2A Tudor 20µM, PLK1 PBD block 30µM, HP1b binding inh inconclusive
COc1ccccc1CC(=O)N(Cc1ccccc1)c1ccc(C)cc1	none (no result: G9a block)
CN1CCN(Cc2ccc(Sc3ccc(Cl)cc3)c([N+](=O)[O-])c2)CC1	JMJD2A Tudor inconclusive, BAZ2B inh 31.6µM
CSc1ccccc1NC(=O)c1ccc([N+](=O)[O-])cc1	G9a block 32µM, PLK1 PBD block 24µM, HP1b binding inh inconclusive, BAZ2B inh inconclusive
CCCn1c2ccccc2c2cnn(CC(=O)N3CCCC(C)C3)c(=O)c21 (stereo not drawn)	none (no result: PLK1 PBD block, PI5P4K alpha inh)
COc1ccc(N2CCN(C(=O)CCS(=O)(=O)c3ccc(C)cc3)CC2)cc1	G9a block 50µM, BAZ2B inh inconclusive
CCCCN(C)C(=O)c1ccc2c(c1)S(=O)(=O)c1ccccc1C2=O	none
CCC1CCCCN1C(=O)c1ccc2c(c1)N(Cc1cccc(Cl)c1)C(=O)c1ccccc1S2(=O)=O (stereo not drawn)	none (no result: PLK1 PBD block, PI5P4K alpha inh)
C=CCCC(=O)Nc1nc(C)c(-c2csc(Nc3cc(Cl)ccc3OC)n2)s1	JMJD2A Tudor inconclusive, G9a block inconclusive, BAZ2B inh inconclusive
CCC(=O)c1ccc(OCC(O)CNCc2ccc(F)cc2)cc1 (stereo not drawn)	HP1b binding inh inconclusive
CCCN(C(=O)c1cc2c(=O)n(CC)c3ccccc3c2s1)c1ccccc1F	none (no result: PLK1 PBD block, PI5P4K alpha inh)
C#CCOCCOCCOCCNc1nc(N2CCN(C(=O)Cn3cc(CCCN=C(N)N)nn3)CC2)nc(N2CCN(C(=O)[C@H](CCCCN)n3cc(CCCC)nn3)CC2)n1	BAZ2B inh 79µM
CC(=O)Nc1ccc(SCC(=O)Nc2ccccc2-c2ccccc2)cc1	PLK1 PBD block inconclusive, BAZ2B inh inconclusive
O=C(Nc1cc(Cl)ccc1Cl)N1CCCC1	PLK1 PBD block 8.4µM
CCN(CC)CCCN1C(=O)C(=O)/C(=C(/O)c2ccc(C)cc2)C1c1ccccn1 (stereo not drawn)	JMJD2A Tudor 89µM, G9a block 14µM, BAZ2B inh inconclusive
O=C(Cc1ccc(Cl)cc1)NN1C(=O)c2ccccc2C1=O	PLK1 PBD block 27µM
C/C(=N\Nc1ccc(Cl)c(C(=O)O)c1)c1ccc(N2CCOCC2)cc1	G9a block 40µM, PLK1 PBD block inconclusive, PI5P4K alpha inh inconclusive
COc1ccc(Cl)cc1NC(=O)Cn1c(=O)n(Cc2nc(C)no2)c(=O)c2ccccc21	none (no result: PLK1 PBD block, PI5P4K alpha inh)
COc1cccc(N2CCN(C(=O)C3CCN(S(=O)(=O)c4cn(C)cn4)CC3)CC2)c1	none (no result: PLK1 PBD block, PI5P4K alpha inh)
NS(=O)(=O)c1ccc(CNC(=O)c2ccccc2SCC(=O)N2CCCC2)cc1	G9a block 35µM
COc1ccc(C2C=C(c3ccccc3)Nc3nc(NC(C)=O)nn32)cc1 (stereo not drawn)	G9a block inconclusive, BAZ2B inh 50.1µM! (no result: PLK1 PBD block, PI5P4K alpha inh)
CCCCC(CC)C(=O)Nc1ccc(C)c(O)c1 (stereo not drawn)	JMJD2A Tudor 50µM, PLK1 PBD block 30µM (no result: G9a block)
COCCNC(=S)N(c1ccccc1)C(C)C	PLK1 PBD block inconclusive
CCN1CCCc2cc(CN(CCN3CCOCC3)C(=S)Nc3ccc(OC)cc3)ccc21	none
COc1cccc(OCC(=O)NNC(=O)c2ccc3ccccc3c2)c1	none
Nc1nnc(SCC(=O)c2ccco2)s1	none (no result: PI5P4K alpha inh)
O=C(CN(Cc1ccccc1)C(=O)CSc1nnc(COc2ccccc2)o1)NC1CCCC1	G9a block 10µM, PLK1 PBD block inconclusive
O=C(CC1=NC2(CCCC2)Cc2ccccc21)N1CCOCC1	JMJD2A Tudor inconclusive, G9a block inconclusive, BAZ2B inh 50.1µM (no result: PI5P4K alpha inh)
O=C(O)CN1C(=O)/C(=C\c2cccc(OCc3ccc(Cl)cc3Cl)c2)SC1=S	JMJD2A Tudor 50µM, PLK1 PBD block 21µM, HP1b binding inh inconclusive, BAZ2B inh 79µM (no result: G9a block)

High-throughput results: PubChem BioAssay, National Center for Advancing Translational Sciences (NCATS)
